# Measurements from the supplement of paper PMC12645437, “Orthogonal IMiD-Degron Pairs Induce Selective Protein Degradation in Cells” (ACS Chemical Biology, 2025).
# The full ranking holds about 8,300 sequences; the median of “log2 fold change of degron read counts, EGFP-low vs EGFP+ sorted cells (limma voom), compound-induced degradation” is about -1.1, and the highest 2% start at about 3.2. The sample holds the highest values, similar sequences and a random draw of the others, so the mix is not that of the screen.
# T1: CRBN, Q96SW2
# T1 chain: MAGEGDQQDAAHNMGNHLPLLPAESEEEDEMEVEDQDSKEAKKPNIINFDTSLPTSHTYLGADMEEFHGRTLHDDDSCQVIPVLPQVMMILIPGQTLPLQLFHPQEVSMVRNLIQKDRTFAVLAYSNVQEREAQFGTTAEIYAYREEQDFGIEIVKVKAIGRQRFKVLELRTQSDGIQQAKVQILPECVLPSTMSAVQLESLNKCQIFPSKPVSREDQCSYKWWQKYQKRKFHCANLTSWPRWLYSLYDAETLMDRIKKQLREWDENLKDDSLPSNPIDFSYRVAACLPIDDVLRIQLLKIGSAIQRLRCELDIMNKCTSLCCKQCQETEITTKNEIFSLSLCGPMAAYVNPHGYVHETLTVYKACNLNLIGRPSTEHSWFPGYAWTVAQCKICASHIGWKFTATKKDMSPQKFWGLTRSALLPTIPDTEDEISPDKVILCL
# Target: T1, CRBN, Q96SW2
# Assay: log2 fold change of degron read counts, EGFP-low vs EGFP+ sorted cells (limma voom), compound-induced degradation; higher = more compound-induced degradation of the degron-EGFP fusion; degrons are variants of IKZF1/3 zinc finger 2; compound dose not given here
# Details: Jurkat, 18 h
# [1] = compound: compound 19 (5-tert-butyl-thalidomide)
# [2] = compound: compound 22 (5-morpholino-thalidomide)
# [3] = compound: compound 33 (diphenyl IMiD analogue)
# 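Further: pooled lentiviral library of zinc finger degron-EGFP fusions in mCherry-positive Jurkat cells, FACS-sorted after compound exposure, with degron abundance counted by next-generation sequencing.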
Sequence,log2 fold change of degron read counts [1],log2 fold change of degron read counts [2],log2 fold change of degron read counts [3],log2 fold change of degron read counts (compound: thalidomide)
"FCCDICGAFFTQKGNLLRHIKL [46F_47C_49D_50I_52G_53A_54F_55F_67L_, Q9UKT9]",-0.849,-1.43,-0.311,-2.26
"FSCPQCGAHFTQKGNLLRHIKL [46F_47S_49P_50Q_52G_53A_54H_55F_67L_, Q9UKT9]",-1.06,-2.04,-0.649,-1.51
"FSCSVCGHMFTQKGNLLRHIKL [46F_47S_49S_50V_52G_53H_54M_55F_67L_, Q9UKT9]",-2.17,-2.85,-2.33,-2.67
"FHCNICGAGFTQKGNLLRHIKL [46F_47H_49N_50I_52G_53A_54G_55F_67L_, Q9UKT9]",1.76,0.175,1.2,-0.885
"FSCPICGRFFTQKGNLLRHIKL [46F_47S_49P_50I_52G_53R_54F_55F_67L_, Q9UKT9]",-0.54,-1.4,-0.477,-1.17
"FKCEICGRDFTQKGNLLRHIKL [46F_47K_49E_50I_52G_53R_54D_55F_67L_, Q9UKT9]",-3.16,-3.46,-3.24,-2.51
"FYCPICGRFFTQKGNLLRHIKL [46F_47Y_49P_50I_52G_53R_54F_55F_67L_, Q9UKT9]",-0.827,-0.851,-1,-2.07
"LLCEICGFACTQKGNLLRHIKL [46L_47L_49E_50I_52G_53F_54A_55C_67L_, Q9UKT9]",0.644,-0.727,0.56,1.35
"FLCDQCGAYFTQKGNLLRHIKL [46F_47L_49D_50Q_52G_53A_54Y_55F_67L_, Q9UKT9]",-3.04,-2.52,-2.25,-2.41
"LACEICGFQCTQKGNLLRHIKL [46L_47A_49E_50I_52G_53F_54Q_55C_67L_, Q9UKT9]",3.16,2.06,0.631,0.66
"LYCEICGFQCTQKGNLLRHIKL [46L_47Y_49E_50I_52G_53F_54Q_55C_67L_, Q9UKT9]",3.53,3.71,2.78,1.8
"LECEICGFQCTQKGNLLRHIKL [46L_47E_49E_50I_52G_53F_54Q_55C_67L_, Q9UKT9]",-0.896,-1.36,0.772,2.01
"LQCEICGFQCTQKGNLLRHIKL [46L_47Q_49E_50I_52G_53F_54Q_55C_67L_, Q9UKT9]",0.99,0.223,1.43,3.3
"LDCEICGFQCTQKGNLLRHIKL [46L_47D_49E_50I_52G_53F_54Q_55C_67L_, Q9UKT9]",-0.786,-1.68,-1.53,-0.616
"LLCEICGFQCTQKGNLLRHIKL [46L_47L_49E_50I_52G_53F_54Q_55C_67L_, Q9UKT9]",0.49,-0.719,0.751,1.99
"LSCEICGFQCTQKGNLLRHIKL [46L_47S_49E_50I_52G_53F_54Q_55C_67L_, Q9UKT9]",2.4,1.95,0.752,1.19
"LFCEICGFQCTQKGNLLRHIKL [46L_47F_49E_50I_52G_53F_54Q_55C_67L_, Q9UKT9]",3.43,3.41,1.96,2.09
"LCCEICGFQCTQKGNLLRHIKL [46L_47C_49E_50I_52G_53F_54Q_55C_67L_, Q9UKT9]",1.95,1.72,1.6,1.91
"LMCEICGFQCTQKGNLLRHIKL [46L_47M_49E_50I_52G_53F_54Q_55C_67L_, Q9UKT9]",0.286,0.912,2.55,2.04
"LICEICGFQCTQKGNLLRHIKL [46L_47I_49E_50I_52G_53F_54Q_55C_67L_, Q9UKT9]",0.761,2.3,2.38,3
"LWCEICGFQCTQKGNLLRHIKL [46L_47W_49E_50I_52G_53F_54Q_55C_67L_, Q9UKT9]",3.2,3.49,2.53,1.13
